Among all 5,500 compounds or so, about 2,000 (36%) were called active. Roughly 18% stayed inconclusive and do not appear here. Cut-off read from the data, not from the text of the source: active = normalized growth mostly below about 0.91 (no sharp cut-off); inconclusive = no clear call, values can overlap the other calls; inactive = mostly above about 0.92. Some of the results follow.
Assay: chemical genetic growth profiling, strain panel (AID 1159580);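 note: tested at 20 µM; growth read once vehicle control cultures reached saturation at 30 °C; 1 = growth at the plate median or of vehicle wells; lower values mean less growth of the strain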
Settings: S. cerevisiae deletion strains, growth OD

Measured: normalized growth

Cc1[nH]c(=O)c(C#N)cc1-c1ccncc1
inactive: locus YAL013W, strain DEP1, stronger effect = lower value 1.02 | locus YAL040C, strain CLN3, stronger effect = lower value 1 | locus YCL061C, strain MRC1 (second series), stronger effect = lower value 1.01 | locus YDR363W, strain ESC2, stronger effect = lower value 1.04 | locus YER002W, strain NOP16, stronger effect = lower value 0.997 | locus YGR078C, strain PAC10, stronger effect = lower value 1.01 | locus YMR263W, strain SAP30, stronger effect = lower value 1.01 | locus YMR307W, strain GAS1, stronger effect = lower value 1.01 | locus YNL153C, strain GIM3, stronger effect = lower value 1.01 | locus YNL175C, strain NOP13, stronger effect = lower value 1.01 | locus YNL197C, strain WHI3, stronger effect = lower value 1.01 | locus YNL224C, strain SQS1, stronger effect = lower value 1.01 | locus YNL322C, strain KRE1, stronger effect = lower value 1.01 | locus YOR083W, strain WHI5 (second series), stronger effect = lower value 1.01 | locus YPL241C, strain CIN2, stronger effect = lower value 0.998
